The values below come from the supplement of paper PMC10849652.

The full data set covers some 7,900 targets. This sample favours those with a hit. About 0.6% of all pairs of compound and target were hits. A number with no mark means an inactive call.

Chain of UniProt Q96CS3 (Q96CS3 whole entry, looked up): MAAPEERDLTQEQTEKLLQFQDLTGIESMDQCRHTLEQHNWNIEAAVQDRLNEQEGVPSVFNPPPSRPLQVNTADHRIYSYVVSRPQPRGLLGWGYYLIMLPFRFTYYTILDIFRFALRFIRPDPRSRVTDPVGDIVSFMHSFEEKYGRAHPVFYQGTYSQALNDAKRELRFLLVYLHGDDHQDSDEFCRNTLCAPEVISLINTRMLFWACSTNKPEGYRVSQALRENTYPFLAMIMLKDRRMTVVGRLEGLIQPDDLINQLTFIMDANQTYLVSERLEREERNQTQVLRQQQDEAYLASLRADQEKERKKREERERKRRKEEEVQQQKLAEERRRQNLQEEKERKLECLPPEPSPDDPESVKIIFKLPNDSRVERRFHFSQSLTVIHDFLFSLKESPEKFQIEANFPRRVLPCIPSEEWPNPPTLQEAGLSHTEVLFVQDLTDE
Chain of UniProt Q01780 (Q01780 whole entry, looked up): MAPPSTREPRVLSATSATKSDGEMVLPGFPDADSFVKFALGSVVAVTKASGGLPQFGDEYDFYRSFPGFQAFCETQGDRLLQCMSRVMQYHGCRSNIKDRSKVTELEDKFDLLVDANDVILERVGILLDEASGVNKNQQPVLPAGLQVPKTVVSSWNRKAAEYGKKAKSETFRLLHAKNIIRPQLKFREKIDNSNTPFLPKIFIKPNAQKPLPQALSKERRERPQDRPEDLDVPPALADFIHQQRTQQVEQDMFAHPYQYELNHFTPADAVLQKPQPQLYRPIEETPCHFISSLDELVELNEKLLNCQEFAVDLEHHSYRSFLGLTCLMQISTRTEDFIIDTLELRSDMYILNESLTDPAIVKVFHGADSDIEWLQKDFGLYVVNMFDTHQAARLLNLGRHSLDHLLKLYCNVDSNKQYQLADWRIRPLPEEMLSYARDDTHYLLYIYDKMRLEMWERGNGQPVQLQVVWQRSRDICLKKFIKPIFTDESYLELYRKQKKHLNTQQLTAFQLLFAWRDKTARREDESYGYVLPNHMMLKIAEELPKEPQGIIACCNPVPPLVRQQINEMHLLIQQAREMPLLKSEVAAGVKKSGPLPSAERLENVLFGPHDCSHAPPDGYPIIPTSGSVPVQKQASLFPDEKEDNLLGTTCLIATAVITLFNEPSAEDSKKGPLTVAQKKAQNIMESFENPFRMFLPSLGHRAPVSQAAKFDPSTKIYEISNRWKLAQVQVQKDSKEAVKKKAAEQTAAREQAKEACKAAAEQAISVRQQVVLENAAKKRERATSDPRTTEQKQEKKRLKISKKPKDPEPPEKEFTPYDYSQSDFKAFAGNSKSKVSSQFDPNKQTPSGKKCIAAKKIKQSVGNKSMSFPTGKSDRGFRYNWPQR
Chain of UniProt P50402 (P50402 whole entry, looked up): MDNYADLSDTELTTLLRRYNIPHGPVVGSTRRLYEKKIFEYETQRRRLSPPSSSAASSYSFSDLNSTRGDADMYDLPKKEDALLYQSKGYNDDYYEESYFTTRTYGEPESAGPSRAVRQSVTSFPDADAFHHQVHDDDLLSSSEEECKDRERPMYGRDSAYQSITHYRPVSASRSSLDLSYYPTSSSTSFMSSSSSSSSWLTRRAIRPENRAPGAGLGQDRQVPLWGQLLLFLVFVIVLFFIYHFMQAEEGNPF
Chain of UniProt Q03468 (Q03468 whole entry, looked up): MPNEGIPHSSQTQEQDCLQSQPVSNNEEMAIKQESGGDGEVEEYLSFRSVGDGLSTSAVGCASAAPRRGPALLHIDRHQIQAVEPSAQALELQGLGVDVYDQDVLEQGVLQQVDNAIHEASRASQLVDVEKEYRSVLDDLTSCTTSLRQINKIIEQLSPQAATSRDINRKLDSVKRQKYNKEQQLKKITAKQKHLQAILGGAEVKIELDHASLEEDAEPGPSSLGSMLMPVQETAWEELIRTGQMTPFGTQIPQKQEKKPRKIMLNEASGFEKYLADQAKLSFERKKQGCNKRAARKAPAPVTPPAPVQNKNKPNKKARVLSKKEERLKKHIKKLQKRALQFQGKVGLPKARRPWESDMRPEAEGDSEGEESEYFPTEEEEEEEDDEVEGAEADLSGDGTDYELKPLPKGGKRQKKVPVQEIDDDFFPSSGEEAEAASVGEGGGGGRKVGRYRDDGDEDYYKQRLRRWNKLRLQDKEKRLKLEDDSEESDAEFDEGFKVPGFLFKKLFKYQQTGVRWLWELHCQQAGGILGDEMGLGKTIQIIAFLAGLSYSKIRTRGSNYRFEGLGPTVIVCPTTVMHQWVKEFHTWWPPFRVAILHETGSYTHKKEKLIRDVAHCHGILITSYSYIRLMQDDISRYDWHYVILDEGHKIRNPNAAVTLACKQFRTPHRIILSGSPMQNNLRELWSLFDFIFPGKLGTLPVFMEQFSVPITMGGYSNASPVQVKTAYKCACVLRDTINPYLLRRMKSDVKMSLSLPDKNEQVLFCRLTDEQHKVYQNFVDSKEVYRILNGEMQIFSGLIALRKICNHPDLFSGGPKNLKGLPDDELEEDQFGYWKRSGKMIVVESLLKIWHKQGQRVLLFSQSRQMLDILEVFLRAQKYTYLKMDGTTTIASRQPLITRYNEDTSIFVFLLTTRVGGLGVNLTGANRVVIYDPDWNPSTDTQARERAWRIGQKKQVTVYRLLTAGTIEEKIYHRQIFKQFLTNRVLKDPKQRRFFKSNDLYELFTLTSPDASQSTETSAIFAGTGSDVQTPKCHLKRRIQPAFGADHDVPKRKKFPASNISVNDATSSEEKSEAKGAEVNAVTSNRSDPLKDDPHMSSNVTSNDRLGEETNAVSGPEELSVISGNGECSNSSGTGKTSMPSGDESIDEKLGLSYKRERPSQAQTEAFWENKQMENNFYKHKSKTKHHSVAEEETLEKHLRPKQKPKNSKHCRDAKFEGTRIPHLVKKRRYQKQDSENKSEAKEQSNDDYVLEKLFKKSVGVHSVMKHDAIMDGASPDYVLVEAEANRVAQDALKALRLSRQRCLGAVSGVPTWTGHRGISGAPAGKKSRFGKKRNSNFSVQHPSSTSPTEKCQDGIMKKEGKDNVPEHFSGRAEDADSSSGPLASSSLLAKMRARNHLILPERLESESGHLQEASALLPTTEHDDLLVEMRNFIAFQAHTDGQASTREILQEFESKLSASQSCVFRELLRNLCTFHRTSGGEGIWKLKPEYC
Chain of UniProt Q8N3D4 (Q8N3D4 whole entry, looked up): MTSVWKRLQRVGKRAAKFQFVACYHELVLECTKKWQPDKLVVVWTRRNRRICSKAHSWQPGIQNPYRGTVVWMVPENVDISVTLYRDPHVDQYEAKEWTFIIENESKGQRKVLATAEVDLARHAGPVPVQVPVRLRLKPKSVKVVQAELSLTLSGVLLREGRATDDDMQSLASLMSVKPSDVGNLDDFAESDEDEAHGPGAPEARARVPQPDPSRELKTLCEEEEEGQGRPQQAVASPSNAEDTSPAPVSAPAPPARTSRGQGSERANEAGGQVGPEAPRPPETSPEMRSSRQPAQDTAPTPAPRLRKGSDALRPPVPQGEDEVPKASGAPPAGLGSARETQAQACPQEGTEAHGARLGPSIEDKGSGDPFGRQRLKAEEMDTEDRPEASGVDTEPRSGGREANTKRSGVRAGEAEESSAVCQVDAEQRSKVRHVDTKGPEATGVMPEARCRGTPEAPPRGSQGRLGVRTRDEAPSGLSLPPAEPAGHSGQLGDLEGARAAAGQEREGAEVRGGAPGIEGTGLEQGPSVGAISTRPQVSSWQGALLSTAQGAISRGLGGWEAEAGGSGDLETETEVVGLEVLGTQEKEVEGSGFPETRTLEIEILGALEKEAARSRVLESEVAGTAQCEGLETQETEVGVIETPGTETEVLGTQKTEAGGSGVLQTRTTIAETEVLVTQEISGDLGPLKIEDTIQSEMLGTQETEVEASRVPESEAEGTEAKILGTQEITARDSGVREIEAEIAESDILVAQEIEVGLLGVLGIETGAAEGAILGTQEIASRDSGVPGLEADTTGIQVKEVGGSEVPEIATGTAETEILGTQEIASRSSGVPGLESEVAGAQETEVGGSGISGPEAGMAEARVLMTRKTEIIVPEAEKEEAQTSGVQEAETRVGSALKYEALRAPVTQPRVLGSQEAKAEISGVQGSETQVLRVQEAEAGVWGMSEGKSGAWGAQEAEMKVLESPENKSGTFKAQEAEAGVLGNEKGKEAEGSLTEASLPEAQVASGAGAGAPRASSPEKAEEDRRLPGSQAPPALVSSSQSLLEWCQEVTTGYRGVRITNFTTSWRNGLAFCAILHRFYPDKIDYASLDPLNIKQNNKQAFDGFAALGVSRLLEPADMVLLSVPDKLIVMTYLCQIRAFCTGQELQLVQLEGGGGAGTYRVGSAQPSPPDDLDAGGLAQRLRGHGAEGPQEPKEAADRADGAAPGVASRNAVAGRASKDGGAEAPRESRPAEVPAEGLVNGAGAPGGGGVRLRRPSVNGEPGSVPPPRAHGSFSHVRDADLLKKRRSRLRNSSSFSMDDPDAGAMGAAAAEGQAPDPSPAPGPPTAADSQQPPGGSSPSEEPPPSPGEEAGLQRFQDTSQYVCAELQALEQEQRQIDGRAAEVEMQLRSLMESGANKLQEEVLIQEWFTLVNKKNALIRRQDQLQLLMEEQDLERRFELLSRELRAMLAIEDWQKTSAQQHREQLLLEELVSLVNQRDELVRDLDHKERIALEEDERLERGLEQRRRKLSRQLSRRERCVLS
Chain of UniProt Q9H410 (Q9H410 whole entry, looked up): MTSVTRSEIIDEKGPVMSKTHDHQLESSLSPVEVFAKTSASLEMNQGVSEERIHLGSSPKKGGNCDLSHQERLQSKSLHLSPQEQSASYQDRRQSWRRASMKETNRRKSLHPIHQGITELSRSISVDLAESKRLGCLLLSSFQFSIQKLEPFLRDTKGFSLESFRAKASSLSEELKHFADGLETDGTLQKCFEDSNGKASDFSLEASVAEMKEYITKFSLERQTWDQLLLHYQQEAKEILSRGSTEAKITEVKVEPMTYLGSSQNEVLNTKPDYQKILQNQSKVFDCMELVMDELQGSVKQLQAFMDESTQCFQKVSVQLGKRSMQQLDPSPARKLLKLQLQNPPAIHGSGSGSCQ

Compound in the test: c1cn2cc(-c3ccc4cn[nH]c4c3)nc(Nc3ccc(N4CCOCC4)cc3)c2n1 [entospletinib]
The test can be described thus: log2 fold change, soluble protein after heating vs DMSO (PISA); higher = thermal stabilisation; K562 cells, 10 uM, 30 min; active = over 0.2 and 3.5 SD of the protein, either way, in both replicates (recomputed). Summed up:
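Thermal stability values are relative to control samples and come from duplicates. They are expressed as log2 fold changes. For measurement, K562 cells (2×10^6 cells/mL) received 10 μM compound for 30 min, and aliquots were heated for 3 min over 48°C-58°C, pooled, and extracted at 4°C in PBS with 0.5% NP-40. Soluble protein, the supernatant after 21,000xg for 90 min, was quantified by TMTpro 16plex LC-MS/MS with equalised channel sums.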
In the case of DDB1 isoform 2 (UniProt Q16531), the log2 fold change is 0.162.

Consider FAM193B (UniProt Q96PV7), for which the log2 fold change was -0.031.

As to FAM3A (UniProt P98173), the log2 fold change is 0.023.

As to EGLN1 (UniProt Q9GZT9), the log2 fold change is 0.

Turning to ERCC2 (UniProt P18074), the log2 fold change is 0.154.

For DTYMK (UniProt P23919), the log2 fold change was 0.013.

Consider FAM160A2 isoform 2 (UniProt Q8N612), for which the log2 fold change is 0.039.

Regarding ECPAS (UniProt Q5VYK3), the log2 fold change is -0.025.

As for DCUN1D1 (UniProt Q96GG9), the log2 fold change was -0.023.

On to DNAAF2 (UniProt Q9NVR5), for which the log2 fold change was 0.051.

With ERCC6 (UniProt Q03468), the log2 fold change was 0.045.

Consider FAM117B (UniProt Q6P1L5), for which the log2 fold change is 0.009.

With DYNC1LI2 (UniProt O43237), the log2 fold change was -0.005.

For the target DHRS7B (UniProt Q6IAN0), the log2 fold change was 0.134.

For the target DBT (UniProt P11182), the log2 fold change is 0.025.

As for DDX46 (UniProt Q7L014), the log2 fold change was -0.043.

As to DHPS (UniProt P49366), the log2 fold change is -0.003.

For EHBP1L1 (UniProt Q8N3D4), the log2 fold change is -0.013.

Consider CWF19L2 (UniProt Q2TBE0), for which the log2 fold change is -0.162.

Take EXTL2 (UniProt Q9UBQ6): the log2 fold change is 0.03.

On to EXOSC10 (UniProt Q01780), for which the log2 fold change was 0.1.

For the target DCAF10 (UniProt Q5QP82), the log2 fold change is 0.307.

As to CWC27 (UniProt Q6UX04), the log2 fold change was -0.019.

As to CTSB (UniProt P07858), the log2 fold change was 0.008.

Turning to EMD (UniProt P50402), the log2 fold change is 0.102.

As to DERPC (UniProt P0CG12), the log2 fold change was 0.125.

With EBNA1BP2 (UniProt Q99848), the log2 fold change is 0.031.

Regarding FAF2 (UniProt Q96CS3), the log2 fold change is -0.015.

Turning to EXOC8 (UniProt Q8IYI6), the log2 fold change is -0.013.

E2F4 (UniProt Q16254): the log2 fold change was 0.02.

In the case of DSN1 (UniProt Q9H410), the log2 fold change is -0.044.

On to DLD (UniProt P09622), for which the log2 fold change is 0.051.

Regarding CUX1 isoform 3 (UniProt P39880), the log2 fold change is 0.016.

Take DAB2 (UniProt P98082): the log2 fold change was 0.043.

With FAM118A (UniProt Q9NWS6), the log2 fold change is 0.248.
